High-throughput results: PubChem BioAssay, Broad Institute
Only a selection was taken, and hits are over-represented in it overall.
STK33 inh = inhibitors of human STK33 kinase. Q9BYT3. ADP-Glo luminescence, MBP substrate. inhibition, % at 12.5 µM. 27,000 tested, 0.44% active. AID 2322; in the data active = inhibition above about 20%; inconclusive = no clear call, values can overlap the other calls
Target sequence (Q9BYT3 whole entry, looked up): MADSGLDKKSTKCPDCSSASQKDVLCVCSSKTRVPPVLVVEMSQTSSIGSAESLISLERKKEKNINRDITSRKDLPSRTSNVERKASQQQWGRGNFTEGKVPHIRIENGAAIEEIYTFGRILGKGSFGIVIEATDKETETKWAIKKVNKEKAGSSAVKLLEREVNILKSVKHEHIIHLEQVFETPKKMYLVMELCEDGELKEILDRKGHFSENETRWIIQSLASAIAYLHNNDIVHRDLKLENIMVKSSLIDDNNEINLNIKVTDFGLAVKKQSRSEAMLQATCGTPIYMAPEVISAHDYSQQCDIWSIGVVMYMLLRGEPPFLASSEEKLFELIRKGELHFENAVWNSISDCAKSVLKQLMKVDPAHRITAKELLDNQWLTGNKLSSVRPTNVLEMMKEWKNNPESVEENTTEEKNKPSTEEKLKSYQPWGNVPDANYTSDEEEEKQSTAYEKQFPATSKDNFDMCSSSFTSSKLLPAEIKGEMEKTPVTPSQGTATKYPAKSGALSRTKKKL
NOMO-1 viab = STK33 inhibitor candidate reducing NOMO-1 cell viability; NOMO-1 AML viability, CellTiter-Glo luminescence, 72 h; inhibition, % (test concentration not listed); 37,000 tested, 7.5% active; AID 2330; in the data active = inhibition above about 80%; inconclusive = no clear call, values can overlap the other calls
PD-1 reverse act = activators reversing PD-1 mediated T-cell inhibition | primary human CD4 T cells, PD-L1 beads, CellTiter-Glo 96 h | activation, % (concentration not given with the values) | 29,000 tested, under 10 active; call rule not given here;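 note: 0% = median vehicle wells and 100% = positive control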
* = called active by the depositor; ? = inconclusive; . = no result shown.

SMILES	STK33 inh	NOMO-1 viab	PD-1 reverse act
C[C@@H]1CN([C@@H](C)CO)C(=O)Cc2cc(NC(=O)C3CCCCC3)ccc2O[C@@H]1CN(C)Cc1ccc(Oc2ccccc2)cc1	.	94.6*	.
COC(=O)c1c(NC(=O)COc2ccc(Cl)c(C)c2)sc2c1CCC2	0.3	.	.
COc1c(O)c(O)cc2ccc3cccc(O)c3c12	-6.5	50.1	0.2
COc1cccc(C(=O)/C=c2\[nH]c(=O)/c(=C\c3cccs3)s2)c1	4.7	104.3*	-4.9
COc1ccc(CN(C)C[C@H]2Oc3ccc(NC(=O)CCCCCC(=O)Nc4ccccc4N)cc3CC(=O)N([C@@H](C)CO)C[C@@H]2C)cc1	.	41.9	0.9
CN1CCN(CCOc2ccccc2)CC1	.	15.3	0.0
COc1ccc(NC(=O)Nc2cccc3c2O[C@H](CN(C)Cc2ccc(C(F)(F)F)cc2)[C@@H](C)CN([C@@H](C)CO)C3=O)cc1	.	84.8*	0.0
Cc1ccc(C(C)C)c(OCC(=O)Nc2sc3c(c2C(N)=O)CCC(C)C3)c1 (stereo unspecified)	-2.0	63.2	.
CS(=O)(=O)N(CC(=O)Nc1ccc(C(F)(F)F)cc1)c1cccc(C(F)(F)F)c1	-1.4	67.3	-4.6
CCn1c(SCC(=O)Nc2ccc3c(c2)OCCO3)nnc1-c1ccccc1	0.9	26.5	0.6
C[C@@H]1CN([C@@H](C)CO)C(=O)Cc2cc(NS(=O)(=O)c3ccc(Cl)cc3)ccc2O[C@@H]1CN(C)CC1CCCCC1	1.0	101.6*	-5.9
Cc1cc(=O)[nH]c(Nc2nc(C)c3cccc(C)c3n2)n1	-0.9	130.2*	-8.1
CNC(=O)N(Cc1cccnc1)Cc1ccccc1Cl	.	32.1	-0.9
COC(=O)c1cc(NC(=O)CN(c2cc(Cl)c(Cl)cc2Cl)S(C)(=O)=O)ccc1Cl	2.0	133.0*	-1.2
C[C@@H]1CCCCO[C@@H](CN(C)Cc2ccc(Cl)c(Cl)c2)[C@@H](C)CN([C@H](C)CO)C(=O)c2cc(NC(=O)Nc3ccc(C(F)(F)F)cc3)ccc2O1	0.2	105.1*	-1.2
COc1ccc(C2=Cc3ccccc3C(C)(C)O2)cc1	.	15.7	-1.0
COc1cc(/C=C2\Oc3cc(O)ccc3C2=O)ccc1O	78.2*	-2.0	1.9
O=S(=O)(N[C@@H]1CCN(Cc2ccc(OCCO)cc2)C1)c1cccc2cccnc12	2.1	.	.
O=C(CC(c1ccccc1)c1ccccc1)Nc1ccc(Cl)cc1	.	44.0	0.4
CCCCN1C(=O)NC(C(F)(F)F)(C(F)(F)F)C2=C1CC(C)(C)CC2=O	.	23.7	-0.5
Cc1cc(SCC(=O)Nc2sc3c(c2C#N)CCCC3)nc2ccccc12	0.1	1.2	1.7
Cc1cccc(NC(=O)CN(c2ccc3c(c2)OCCO3)S(C)(=O)=O)c1	0.9	-10.2	.
COc1ccc(CN(C)C[C@H]2Oc3ccc(NC(=O)Nc4cccc5ccccc45)cc3C(=O)N([C@@H](C)CO)C[C@H]2C)cc1	.	39.9	0.3
CN1C(=O)[C@@]2(Cc3ccccc3)SSS[C@]1(CO)C(=O)N2C	-10.5	108.4*	-16.7
C[C@@H]1CN([C@H](C)CO)C(=O)c2cccc(NC(=O)Nc3ccccc3)c2O[C@@H]1CN(C)Cc1ccc(C(F)(F)F)cc1	.	38.2	1.1
SMILES	STK33 inh	NOMO-1 viab	PD-1 reverse act
Cc1cc(C)cc(OCC(=O)Nc2cc(-c3nc4ccc(C)cc4o3)ccc2C)c1	10.6	105.4*	-5.5
C[C@H](CO)N1C[C@H](C)[C@H](CN(C)Cc2ccccc2)Oc2ccc(NS(=O)(=O)c3ccccc3)cc2CC1=O	0.8	45.1	1.9
C[C@@H]1CN([C@@H](C)CO)C(=O)c2cc(NC(=O)Nc3ccc(C(F)(F)F)cc3)ccc2O[C@H]1CN(C)Cc1ccc(Oc2ccccc2)cc1	2.7	118.4*	-7.1
C[C@@H]1CN([C@H](C)CO)C(=O)c2cc(NC(=O)Nc3cccc4ccccc34)ccc2O[C@@H]1CN(C)Cc1ccccc1	.	56.6	.
OC(COc1ccc(Nc2ccccc2)cc1)COc1ccc(Nc2ccccc2)cc1	.	102.7*	2.8
COc1ccc(C)cc1NC(=O)C(C)NS(=O)(=O)c1ccc(C)cc1 (stereo unspecified)	-0.8	-0.1	.
C[C@@H]1CN([C@H](C)CO)C(=O)c2cccc(NC(=O)Nc3ccc(C(F)(F)F)cc3)c2O[C@H]1CN(C)C(=O)NC1CCCCC1	.	74.8	-6.7
COC(=O)c1cc(OC)c(OC)cc1NC(=O)COc1ccccc1	4.2	17.3	-2.5
C[C@H](CO)N1C[C@H](C)[C@H](CN(C)C(=O)Nc2ccc(C(F)(F)F)cc2)Oc2c(NC(=O)NC3CCCCC3)cccc2C1=O	.	105.7*	-4.0
C[C@H]1CN([C@@H](C)CO)C(=O)c2cc(NC(=O)Nc3ccccc3)ccc2O[C@@H]1CN(C)Cc1ccccc1	-3.9	8.7	0.7
C[C@H]1CN([C@@H](C)CO)C(=O)c2cc(NC(=O)Nc3ccc(C(F)(F)F)cc3)ccc2O[C@H]1CN(C)Cc1ccc2c(c1)OCO2	0.9	106.1*	-1.6
C[C@H]1CN([C@@H](C)CO)C(=O)Cc2cc(NC(=O)Nc3cccc4ccccc34)ccc2O[C@@H]1CN(C)Cc1ccncc1	-1.0	15.7	2.7
C[C@H](CO)N1C[C@H](C)[C@H](CN(C)C(=O)NC2CCCCC2)Oc2c(NC(=O)Nc3ccc(C(F)(F)F)cc3)cccc2C1=O	.	71.1	-5.3
C[C@H]1CN([C@@H](C)CO)C(=O)c2cc(NC(=O)Nc3ccccc3)ccc2O[C@H]1CN(C)C(=O)Nc1ccc(C(F)(F)F)cc1	.	33.2	.
O=C(OC1C=C(CO)C2C(OC3OC(CO)C(O)C(O)C3O)OC=CC12O)c1ccc(O)cc1 (stereo unspecified)	-6.4	.	.
CCN(CC)C(=O)[n+]1ccc(OC)cc1	.	61.0	-0.6
CC(=O)c1ccc(NC(=O)CSc2nnc3n(-c4ccccc4)c(=O)c4c5c(sc4n23)COC(C)(C)C5)cc1	3.0	-27.6	.
COc1ccc(CC(=O)NC2CCCCC2)cc1OC	.	15.9	0.4
C[C@H](CO)N1C[C@H](C)[C@H](CN(C)Cc2ccc(C(F)(F)F)cc2)Oc2ccc(NC(=O)c3ccncc3)cc2CC1=O	3.1	32.4	-1.8
